Hits are enriched below; roughly 1.3% of the tested compounds scored in any of these assays.
CRFR2-BP antag: blocks CRF-induced signaling of the CRF-BP/CRF-R2 complex; 350,000 tested, 0.59% active; AID 588475; inhibition, % at 11.8 µM; HEK293 CRF-R2/CRF-BP, CRF-induced calcium fluorescence;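 active = inhibition of the ligand-induced calcium signal above about 50% at the single tested concentration, limit read from the data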
RTF Ca sens inh: cardiac RTF calcium desensitization; P19429+P45379; IANBD-labeled cardiac RTF, Ca2+ fluorescence; inhibition, % at 7.15 µM; 340,000 tested, 0.12% active; AID 493244;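 active = inhibition above the mean inhibition of all tested compounds plus 3 SD, cut at about 17% in these data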;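 also: assay run at fixed EC70 calcium of 1.6 mM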
cardiac RTF act: increases calcium sensitivity of human cardiac regulated thin filaments. activation, % at 7.2 µM. AID 493008. IANBD-labeled TnC RTF fluorescence at EC20 calcium; 0% EC20 calcium, 100% full calcium. 340,000 tested, 0.24% active;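 active = activation above the mean over all tested compounds plus 3 SD, cut at about 30% in these data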;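 also: rise in fluorescence read as greater calcium sensitivity of cardiac thin filaments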
CRFR2-BP ag: agonists of human CRF-binding protein/CRF-R2 receptor complex; HEK293 CRF-R2/CRF-BP, calcium dye fluorescence (FLIPR); percent of saturating CRF peptide response; activation, % at 13.2 µM; 350,000 tested, 0.46% active;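 active = activation of at least 50%, plus an integration ratio under a set limit after plate pattern correction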;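 also: plate controls were neutral control wells without compound for no effect and CRF at EC100 for full effect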
Active calls of the source: *; i = inactive; . = no result given.

SMILES	CRFR2-BP antag	RTF Ca sens inh	cardiac RTF act	CRFR2-BP ag
CCCOP(=O)(c1ccc(N(C)C)cc1)C(Nc1ccccc1)c1ccc(C)cc1 (stereo not given)	-1.9	0.2	-0.6	0.6
CC(Sc1nn(-c2ccccc2)c(=S)s1)C(=O)NCC1CCCO1 (stereo not given)	-0.7	-1.6	-1.0	-1.1
CC1OC(OC2C(CO)OC(OCC3OC(OC(=O)[C@@]45CCC(C)(C)C[C@@H]4C4=CC[C@@H]6[C@@]7(C)CCC(OC8OCC(O)C(O)C8OC8OC(C)C(O)C(O)C8O)[C@@](C)(CO)C7CC[C@@]6(C)[C@]4(C)CC5)C(O)C(O)C3O)C(O)C2O)C(O)C(O)C1O (stereo not given in full)	12.3	5.4	-5.8	2.2
CCOC(=O)c1sc(NC(=O)CSc2n[nH]c(-c3ccccc3)n2)c(C#N)c1C	0.4	-5.8	5.1	20.1
Clc1ccccc1OCc1nn[nH]n1	-0.8	-3.4	4.0	0.2
N#CC1=C(N)SC(N)=C(C#N)C1c1cccc(Oc2ccccc2)c1	-19.3	-71.1	37.3*	35.9
COc1ccc(C(NC(=O)c2ccc(=O)[nH]c2)C(=O)Nc2ccc(C(C)C)cc2)cc1 (stereo not given)	-26.4	-0.9	-1.7	57.8*
Cc1ccc(NC(=O)CNC2CCCCC2)cc1Cl	-28.0	0.8	-2.9	0.4
CN1C(=O)C2(OCC(C)([N+](=O)[O-])CO2)c2ccccc21 (stereo not given)	22.5	-0.8	-2.3	-3.6
Oc1ccc(Cl)cc1/C=C/c1ccc2cccc(O)c2n1	3.1	-2.4	-4.4	3.1
Cc1cc(NS(=O)(=O)c2c(C(=O)N3CCOCC3)c(C)n(C)c2C)ccc1Br	92.0*	-11.0	6.6	-1.4
Cc1ccc(S(=O)(=O)NCCC(=O)N2CCOCC2)cc1C	5.8	-3.0	3.0	0.4
CC(C)OC(=O)c1ccc(NC(=O)c2ccccc2)cc1	-62.8	2.0	-0.8	9.0
COC(=O)/C=C1/S/C(=N/NC(=O)c2ccc(Cl)cc2Cl)NC1=O	50.8*	.	.	-2.0
N#C/C(=C\c1ccc(N2CCCCC2)o1)C(=O)Nc1cccc(Br)c1	-265.5	-154.8	146.0*	312.1*
COc1ccc(C(=O)CCC(=O)Nc2cccnc2)cc1OC	6.7	-7.2	-1.3	0.5
Cc1ccc(NC(=O)CSC2=C(C#N)C(c3ccco3)C3=C(CC(C)(C)CC3=O)N2)cc1 (stereo not given)	25.3	1.8	4.5	-1.6
CCN(C(=O)CN1CCCc2cc(C)ccc21)c1c(N)n(Cc2ccccc2)c(=O)[nH]c1=O	-9.9	-28.1	15.6	1.0
COc1ccc(C(=O)Nc2cc(=O)n(C)c(=O)n2C)cc1	104.1*	1.3	-1.4	0.0
COc1cc(-c2n[nH]c(=S)n2/N=C/c2cccn2C)cc(OC)c1OC	-17.8	-2.0	4.4	103.9*
Cc1ccccc1N=C(NO)c1nonc1N	1.5	0.0	-6.5	-1.4
CCOc1ccccc1NC(=O)C1CCCCN1S(=O)(=O)c1ccc(F)cc1 (stereo not given)	13.0	4.2	-6.1	-0.3
Cn1c(-c2c(N)n(CCc3ccccc3)c3nc4ccccc4nc23)nc2ccccc21	-155.0	-17.6	7.0	51.1*
COc1ccc2c(c1)O/C(=C\c1ccco1)C2=O	1.2	-5.3	0.9	2.0
CCCCN(C(=O)CSc1n[nH]c(-c2ccc(C)cc2)n1)c1c(N)n(CCCC)c(=O)[nH]c1=O	3.0	-7.1	1.9	0.5
SMILES	CRFR2-BP antag	RTF Ca sens inh	cardiac RTF act	CRFR2-BP ag
Cc1cnccc1CNC(=O)CC1C(=O)NCCN1CC(C)(C)C (stereo not given)	35.5	-2.6	-3.7	3.9
Cc1cccc(C(=O)NC(=S)N2CCN(C(=S)NC(=O)c3cccc(C)c3)CC2)c1	50.2*	3.7	-2.6	-0.7
CCOC(=O)c1cc(C#N)c(SCC(=O)c2cc(C#N)c(SC)nc2C)[nH]c1=O	-2.5	-72.5	57.9*	6.4
OCCC1CN(C2CCC2)CCN1Cc1ccc(F)c(F)c1 (stereo not given)	-0.2	-3.0	2.7	0.3
COc1ccc(CN2CCSCC2)cc1C	21.3	0.4	0.5	69.3*
Cc1cc([N+](=O)[O-])ccc1NCc1ccc2c(c1)OCCO2	53.0*	-0.2	-5.1	-2.5
O=C(COc1ccccc1)NCc1ccco1	65.3*	1.9	5.4	4.0
N#CC1(Nc2cccc(Cl)c2)CCCC1	-0.3	-1.5	6.3	1.4
O=S(=O)(c1cccs1)n1nnc2ccccc21	34.8	-8.8	6.2	3.9
c1ccc(-c2noc(CN3CCN(c4cnccn4)CC3)n2)cc1	73.6*	-1.6	2.0	-0.1
COc1ccc(NC(=O)/C(C#N)=C\c2ccc(Br)o2)cc1	12.0	-4.1	2.4	0.7
N#C/C(=C\c1ccc(N2CCCCC2)o1)C(N)=O	-24.7	-57.6	55.7*	35.5
CCOC(=O)N1CCN(C(=O)C2CCC(=O)N(Cc3ccccc3OC)C2)CC1 (stereo not given)	19.3	.	.	3.5
N#Cc1c(C(F)(F)F)cc(-c2ccccc2)nc1SCc1nc(N)nc(N2CCOCC2)n1	-81.9	-49.1	-1.8	68.9*
O=[N+]([O-])c1ccc(-c2ccc(/C=N/Nc3nc(NCc4ccccc4)nc(N4CCOCC4)n3)o2)cc1	-88.7	-6.6	0.1	56.5*
CCn1c(CCNC(=O)c2ccc(OC)cc2)nnc1SCc1ccc(Cl)c(Cl)c1	-149.7	3.1	-2.9	135.8*
Cc1ccc2cc(CCNS(=O)(=O)c3ccc(F)cc3)c(=O)[nH]c2c1C	-9.9	-2.8	1.5	1.6
CCN(C(=O)CN1C(=O)COc2ccc(S(=O)(=O)N3CCCCCC3)cc21)c1cccc(C)c1	-48.3	3.8	-13.4	55.5*
CC(NC(=O)C(c1ccccc1)c1ccccc1)C(=O)N1CCCCC1 (stereo not given)	1.1	-6.1	-0.2	-1.2
O=c1[nH]c2c(s1)C=Nc1ccccc1N2	-25.9	-100.4	78.4*	41.9
CC(C)(C)c1ccc(C(=O)COC(=O)CN2C(=O)NC3(CCCC3)C2=O)cc1	-28.5	-4.0	-1.9	-13.6
O=C(CCc1nnc2ccc(NCc3ccco3)nn12)N1CCCCC1	-3.2	-0.9	3.9	2.4
COCCn1cnc2c1c(=O)n(CC(=O)NC(=O)NC(C)(C)C)c(=O)n2Cc1ccccc1	-4.8	-2.8	-1.0	1.9
Cc1ccc(C)c(CSc2nnc(-c3cccs3)n2Cc2ccco2)c1	50.0*	-10.0	-1.9	-0.2
O=C(OCC(=O)N1CCN(c2ccccc2)CC1)c1ccccn1	53.1*	-19.5	-7.0	0.7
Oc1c(Cl)cc(Cl)cc1/C=C/c1ccc2cccc(O)c2n1	-101.6	-31.4	8.9	86.7*
COc1ccc(NC(=O)CCN2CCCCCC2)cc1	80.2*	-3.7	-7.7	0.0
CCCN(CC(=O)Nc1ccccc1C)C(=O)CC(NC(=O)c1ccccc1)c1ccccc1 (stereo not given)	-12.2	-7.1	1.0	-1.5
Cc1ccc(S(=O)(=O)n2nnc3ccccc32)c(C)c1C	92.9*	-6.2	4.7	-1.6
CCN(CC)c1ccc(/C=C(\C#N)C(=O)c2ccc(Br)cc2)cc1	-328.5	-488.3	558.8*	300.8*

Screening results deposited in PubChem by several laboratories.
